These results are taken from PubChem BioAssay (NCATS).

In assay [1] the test system is AA1029. The assay is described as follows: qHTS profiling for inhibitors of Plasmodium falciparum proliferation (AID 504749). Further: nearly all actives have a fitted effect of over 60% in size. Further: potency means the concentration at half of the fitted maximal effect. The conditions noted are these: P. falciparum in erythrocytes, SYBR Green DNA, 72 h; series mostly up to 28.7 µM. An outline of the steps: (§1)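 P. falciparum-infected erythrocytes (0.3% parasitemia, 2.5% hematocrit final) were exposed to compounds for 72 h at 37 C in 5% CO2, then lysed with SYBR Green buffer overnight at room temperature; parasite DNA fluorescence was normalized to artemisinin and DMSO controls.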
(In general: qHTS replaces the single test concentration by a dilution series.)

The subject of assay [2] is ATS95. The assay is described as above. The following applies: P. falciparum in erythrocytes, SYBR Green DNA, 72 h; series mostly up to 28.7 µM. The gist of the method: as §1
In assay [3] the test system is DIV17. Described as above. The conditions noted are these: P. falciparum in erythrocytes, SYBR Green DNA, 72 h; series mostly up to 28.7 µM. An outline of the steps: as §1
The test system of assay [4] is P93_24. The description is as above. The conditions noted are these: P. falciparum in erythrocytes, SYBR Green DNA, 72 h; series mostly up to 28.7 µM. The gist of the method:
as §1

The test system of assay [5] is SC27B. The assay is described as above. The conditions noted are these: P. falciparum in erythrocytes, SYBR Green DNA, 72 h; series mostly up to 28.7 µM. The gist of the method: as §1
For assay [6], the system named is TAB109. The description is as above. The following applies: P. falciparum in erythrocytes, SYBR Green DNA, 72 h; series mostly up to 28.7 µM. An outline of the steps: as §1
Assay [7] relates to TAB165. The assay is described as above. The following applies: P. falciparum in erythrocytes, SYBR Green DNA, 72 h; series mostly up to 28.7 µM. An outline of the steps:
as §1

Assay [8] relates to W2. Described as above. The conditions noted are these: P. falciparum in erythrocytes, SYBR Green DNA, 72 h; series mostly up to 28.7 µM. An outline of the steps: as §1
For assay [9], the target named is Alpha-galactosidase (Coffea arabica) (UniProt Q42656). The assay is described as follows: Counterscreen for Glucocerebrosidase Inhibitors: qHTS Assay for Coffee Bean alpha-Galactosidase at pH 4.5 (AID 957).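 Further: plate controls were enzyme alone for no effect and no enzyme for full effect.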 The gist of the method: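 AC50 values derive from Hill-equation modeling of concentration-response data, normalized to no-enzyme and full-activity controls. The pH 4.5 citrate assay used 2 nM coffee bean enzyme and 80 uM fluorogenic substrate for 20 min.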

For assay [10] the target is unchanged. Briefly: Counterscreen for Glucocerebrosidase Inhibitors: qHTS Assay for Coffee Bean alpha-Galactosidase at pH 5.9 (AID 998).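 Further: plate controls were uninhibited enzyme for no effect and no-enzyme basal signal for full effect.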 An outline of the steps:
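Green coffee bean enzyme (2 nM final) was incubated with compounds (0.7 nM–77 uM) and 4-methylumbelliferyl alpha-D-galactopyranoside (80 uM) in citrate buffer pH 5.9, 20 min at room temperature. High-pH stop; fluorescence 365/440 nm; AC50 from Hill fits.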
In general terms: A counterscreen serves to expose hits that act by an unwanted route or on another target.

Assay [11] deals with 7G8. Briefly: qHTS profiling for inhibitors of Plasmodium falciparum proliferation (AID 504749). Further: nearly all actives have a fitted effect of over 60% in size. Further: potency means the concentration at half of the fitted maximal effect. The conditions noted are these: P. falciparum in erythrocytes, SYBR Green DNA, 72 h; series mostly up to 28.7 µM. An outline of the steps:
as §1

The test system of assay [12] is CP247. The description is as above. The conditions noted are these: P. falciparum in erythrocytes, SYBR Green DNA, 72 h; series mostly up to 28.7 µM. The gist of the method: as §1
In assay [13] the target is Peroxisome proliferator-activated receptor delta (Homo sapiens) (UniProt Q03181). The assay is described as follows: qHTS assay for small molecule agonists of peroxisome proliferator-activated receptor delta signaling (AID 588534; calls by dose curve;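 further: 0% = DMSO basal wells and 100% = positive control agonist at 10 µM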). An outline of the steps: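 Reporter cells were plated and held 5 hrs at 37 C before compounds were added. After 18 hrs at 37 C, CCF4 dye was loaded for 2 hrs at RT and fluorescence measured.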

In assay [14] the target is Vitamin D3 receptor (Homo sapiens) (UniProt P11473). Briefly: qHTS assay for small molecule antagonists of vitamin D receptor signaling (AID 588541; calls by dose curve;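 further: receptor activated by calcitriol during compound treatment; on the % scale 0 is the no-effect control and ±100 the full control effect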). The gist of the method:
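VDR-UAS-bla HEK293T cells (2000/well, 2% charcoal-stripped FBS) were treated with titrated compounds plus 1-alpha,25-dihydroxyvitamin D3 (50 nM or 3 nM final) for 16 h at 37 C. CCF4 beta-lactamase fluorescence was read; Hill fits gave IC50.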

For assay [15] the target is unchanged. The assay is described as follows: qHTS assay for small molecule agonists of vitamin D receptor signaling (AID 588543; calls by dose curve;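 further: 0% = DMSO basal and 100% = reference agonist control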). An outline of the steps:
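qHTS in agonist mode: compound titrations stimulate a VDR-driven β-lactamase reporter in HEK293T cells over 16 h at 37 °C. Response normalized to 50 nM 1α,25-dihydroxyvitamin D3 = 100%, DMSO = 0%; Hill fitting gives EC50 and maximal response.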

The target in assay [16] is Thyroid hormone receptor beta (Homo sapiens) (UniProt P10828). Briefly: qHTS assay for small molecule agonists of thyroid hormone receptor beta signaling (AID 588545; calls by dose curve;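 further: 0% = DMSO only and 100% = 10 nM T3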). The gist of the method: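 Compounds were tested as agonists in TR-UAS-bla-GripTite HEK 293 cells. After 18 hrs at 37 C, CCF4 substrate was added and fluorescence read after 2 hrs at room temperature.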
Assay [17] in a line: qHTS assay for small molecule antagonists of retinoid X receptor alpha signaling (AID 588546).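 Further: cells stimulated with 9-cis-retinoic acid as agonist; on the % scale 0 is the no-effect control and ±100 the full control effect.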 The conditions noted are these: HEK293T RXRa-UAS-bla, beta-lactamase ratio, antagonist mode; measured here: W530 green channel, cytotoxicity proxy. An outline of the steps:
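Beta-lactamase reporter inhibition, read as CCF4 fluorescence ratio (ex 405, em 460/530 nm) after 2 h at RT. HEK293T UAS-bla cells, 2500/well, were stimulated with 9-cis-RA at 500 or 100 nM final alongside test compound for 18 h at 37 C.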

Assay [18] addresses Peroxisome proliferator-activated receptor alpha (Homo sapiens) (UniProt Q07869). The assay is described as follows: qHTS assay for small molecule agonists of the peroxisome proliferator-activated receptor alpha (PPARalpha) signaling pathway (AID 651778). Further: % of control where 0% means no effect. The conditions noted are these: PathHunter PPARalpha complementation, chemiluminescence, 6 h; max response: stronger effect = higher value. The gist of the method: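 Cells plated at 2,000/well and held overnight at 37 C, 5% CO2, then compound added by pin tool for 6 hr; after PathHunter detection reagent and 60 min at room temperature, chemiluminescence from enzyme complementation was read.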

Assay [19] in a line: qHTS assay for small molecule agonists of the antioxidant response element (ARE) signaling pathway measured by Nrf2-dependant transcriptional activity - cell viability counter screen (AID 720653; active means well fitted curve in the direction sought with a large enough effect in the repeat runs; an effect the other way counts as inactive or inconclusive; further: potency means the concentration at half of the fitted maximal effect; on max response: on the % scale 0 is the no-effect control and ±100 the full control effect). The conditions noted are these: ARE-bla HepG2 viability, CellTiter-Glo ATP luminescence, 16 h; max response: stronger effect = lower value. The gist of the method:
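ARE-bla HepG2 cells (2,000/well) rested 5 hrs at 37C/5% CO2, then exposed to compounds in DMSO for 16 hrs. Viability was read in the same wells as intracellular ATP by luminescence, 30 min at room temperature after reagent addition.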

The target of assay [20] is Peroxisome proliferator-activated receptor gamma (Homo sapiens) (UniProt P37231). Briefly: qHTS assay for small molecule antagonists of peroxisome proliferator-activated receptor gamma signaling (AID 588537; active means well fitted inhibition curve with a large enough effect in the signal ratio, with a control signal flat, not every such curve was filed as active; the % refers to the signal ratio; further: potency means the concentration at half of the fitted maximal effect). The gist of the method:
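PPAR-gamma-UAS-bla HEK293 cells (3000/well, 1% charcoal/dextran-stripped FBS) were preincubated 6-6.5 h at 37 C, given titrated compounds, then stimulated with 50 nM rosiglitazone for 16 h. Beta-lactamase activity was read with CCF4 dye; IC50 came from Hill fits.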

Inconclusive results are not listed. The source made the active and inactive calls. Unless noted, the call rests on the fitted dose curve; in most records, active means well fitted curve in the direction sought with a large enough effect; inconclusive means small, poorly fitted or top-dose-only effect, or another doubt; inactive means no such curve, though single readings can be large; an effect the other way counts as inactive or inconclusive.

Vitamin D3 receptor (Homo sapiens), sequence (P11473 whole entry, looked up): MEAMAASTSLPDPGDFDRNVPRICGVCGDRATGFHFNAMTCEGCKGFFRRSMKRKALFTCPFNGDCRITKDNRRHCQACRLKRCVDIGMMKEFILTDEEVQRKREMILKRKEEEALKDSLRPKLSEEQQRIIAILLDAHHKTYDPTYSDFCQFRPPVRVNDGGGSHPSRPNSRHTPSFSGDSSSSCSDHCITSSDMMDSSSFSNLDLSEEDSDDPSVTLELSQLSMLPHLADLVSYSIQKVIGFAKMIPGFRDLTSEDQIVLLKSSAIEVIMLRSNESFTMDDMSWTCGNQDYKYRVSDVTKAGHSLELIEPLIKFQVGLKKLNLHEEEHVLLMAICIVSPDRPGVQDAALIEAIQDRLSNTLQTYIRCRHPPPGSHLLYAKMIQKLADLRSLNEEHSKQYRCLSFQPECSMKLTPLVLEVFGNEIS
Peroxisome proliferator-activated receptor alpha (Homo sapiens), sequence (Q07869 whole entry, looked up): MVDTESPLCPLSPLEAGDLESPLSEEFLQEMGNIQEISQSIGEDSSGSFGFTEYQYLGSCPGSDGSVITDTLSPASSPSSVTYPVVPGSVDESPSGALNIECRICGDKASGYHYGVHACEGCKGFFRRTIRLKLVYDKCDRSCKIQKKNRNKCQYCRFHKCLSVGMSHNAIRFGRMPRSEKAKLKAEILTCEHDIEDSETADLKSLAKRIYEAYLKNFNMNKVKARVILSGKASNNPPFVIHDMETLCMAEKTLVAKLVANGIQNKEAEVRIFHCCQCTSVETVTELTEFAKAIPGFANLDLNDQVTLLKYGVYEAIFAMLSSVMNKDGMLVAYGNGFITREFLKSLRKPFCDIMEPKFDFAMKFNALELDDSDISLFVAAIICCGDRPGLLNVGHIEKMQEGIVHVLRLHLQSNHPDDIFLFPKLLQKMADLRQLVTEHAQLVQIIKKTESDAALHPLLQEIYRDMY
Peroxisome proliferator-activated receptor delta (Homo sapiens), sequence (Q03181 whole entry, looked up): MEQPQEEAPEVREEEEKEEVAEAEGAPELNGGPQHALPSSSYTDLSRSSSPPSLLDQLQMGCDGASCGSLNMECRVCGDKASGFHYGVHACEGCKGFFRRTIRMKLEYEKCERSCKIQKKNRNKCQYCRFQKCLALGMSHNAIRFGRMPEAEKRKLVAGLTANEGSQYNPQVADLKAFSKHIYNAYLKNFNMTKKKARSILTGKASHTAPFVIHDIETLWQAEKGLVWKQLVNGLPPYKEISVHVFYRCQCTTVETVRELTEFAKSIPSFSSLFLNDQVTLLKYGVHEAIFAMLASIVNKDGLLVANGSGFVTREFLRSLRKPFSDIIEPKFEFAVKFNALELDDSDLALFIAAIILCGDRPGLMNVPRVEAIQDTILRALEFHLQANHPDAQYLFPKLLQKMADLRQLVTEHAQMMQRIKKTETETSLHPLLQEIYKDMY
Alpha-galactosidase (Coffea arabica), sequence (Q42656 whole entry, looked up): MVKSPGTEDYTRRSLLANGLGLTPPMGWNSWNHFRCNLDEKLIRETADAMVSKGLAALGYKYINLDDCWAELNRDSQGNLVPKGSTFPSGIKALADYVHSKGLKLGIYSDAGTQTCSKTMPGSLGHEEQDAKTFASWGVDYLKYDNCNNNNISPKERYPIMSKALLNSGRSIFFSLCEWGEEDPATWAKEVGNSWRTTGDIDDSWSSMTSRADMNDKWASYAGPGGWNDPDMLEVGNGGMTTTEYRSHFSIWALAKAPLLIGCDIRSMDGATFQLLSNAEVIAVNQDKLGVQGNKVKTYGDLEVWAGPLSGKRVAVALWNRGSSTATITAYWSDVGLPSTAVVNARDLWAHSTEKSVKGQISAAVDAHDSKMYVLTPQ
Peroxisome proliferator-activated receptor gamma (Homo sapiens), sequence (P37231 whole entry, looked up): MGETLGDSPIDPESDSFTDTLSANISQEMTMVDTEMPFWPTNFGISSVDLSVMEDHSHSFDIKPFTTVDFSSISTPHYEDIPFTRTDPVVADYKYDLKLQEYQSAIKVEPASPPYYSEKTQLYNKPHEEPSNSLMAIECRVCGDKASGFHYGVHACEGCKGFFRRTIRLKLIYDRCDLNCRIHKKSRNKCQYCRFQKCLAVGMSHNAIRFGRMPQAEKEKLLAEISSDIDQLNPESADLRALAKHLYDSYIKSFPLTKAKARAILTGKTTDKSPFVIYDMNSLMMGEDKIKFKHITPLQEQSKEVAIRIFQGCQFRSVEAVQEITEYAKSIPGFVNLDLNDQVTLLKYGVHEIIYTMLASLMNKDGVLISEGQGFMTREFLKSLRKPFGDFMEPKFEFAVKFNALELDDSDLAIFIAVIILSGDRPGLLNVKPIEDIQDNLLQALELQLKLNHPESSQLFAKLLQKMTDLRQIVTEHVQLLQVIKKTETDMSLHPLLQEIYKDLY
Thyroid hormone receptor beta (Homo sapiens), sequence (P10828 whole entry, looked up): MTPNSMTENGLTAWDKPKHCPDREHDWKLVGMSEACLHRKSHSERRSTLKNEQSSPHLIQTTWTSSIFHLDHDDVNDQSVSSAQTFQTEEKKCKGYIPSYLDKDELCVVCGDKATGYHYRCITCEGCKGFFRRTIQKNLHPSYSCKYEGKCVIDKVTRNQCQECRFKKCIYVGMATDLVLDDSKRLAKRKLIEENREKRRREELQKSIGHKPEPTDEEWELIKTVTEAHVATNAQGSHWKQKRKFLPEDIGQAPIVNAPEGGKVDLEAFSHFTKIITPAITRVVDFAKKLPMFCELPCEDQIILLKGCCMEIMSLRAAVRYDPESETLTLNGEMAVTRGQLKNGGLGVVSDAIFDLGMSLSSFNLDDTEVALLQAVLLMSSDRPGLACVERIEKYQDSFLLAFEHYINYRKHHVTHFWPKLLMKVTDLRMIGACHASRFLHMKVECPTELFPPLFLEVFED

`C#C[C@]1(O)CC[C@H]2[C@@H]3CCC4=CC(=O)CCC4(C)[C@H]3CCC21C` (stereo not given in full): the Potency result in assay [1], in assay [2], in assay [3], in assay [4], in assay [5] and in assay [6] was “inactive” in each case. The Potency result in assay [7] and in assay [8] was “inactive” in each case.
Regarding `COC1=C(OC)C(=O)c2ccccc2C1=O`, the call in assay [9] and in assay [10] was inactive.
Turning to `CCCCCCCC/C=C\CCCCCCCC(=O)NCCc1ccc(O)c(O)c1`, the outcome in [9] and in assay [10] was inactive.
As to `CC(C)(C)c1cc(/C=C(\C#N)C(N)=S)cc(C(C)(C)C)c1O`, the outcome in [9] and in [10] was inactive.
`CCC(=O)OC1(c2ccccc2)CCN(C)CC1C` (stereo not given): the Potency in assay [8] is 3.79 µM (active).
With `CC1CC[C@@]2(NC1)OC1CC3C4CC[C@@H]5CC(O)CC[C@@]5(C)C4CC[C@]3(C)C1C2C` (stereo not given in full), in assay [11], the Potency was 12.6 µM (active). Besides, the Potency entry in [1], in assay [2] and in assay [6] was “inactive” throughout.
As for `C=CC[C@]1(O)CCC2C3CCC4=CCCCC4C3CCC21C` (stereo not given in full), the Potency result in assay [1], in assay [12], in [3], in assay [4], in assay [5] and in assay [6] was “inactive” each time. Besides, the Potency entry in assay [7] was “inactive”.
As to `COc1ccccc1N1CCN(CCCCNS(=O)(=O)c2cccc3c(N(C)C)cccc23)CC1`, the outcome in assay [9] and in assay [10] was inactive.
For `CN(C)C1C(=O)C(C(N)=O)C(=O)C2(O)C(=O)C3C(=O)c4c(O)cccc4C(C)(O)C3C(O)C12` (stereo not given), the Potency entry in assay [5] was “inactive”. Also, the Potency in assay [8] was 6.75 µM (active).
For `C[C@]12CC[C@H]3[C@@H](CC[C@@]45O[C@@H]4C(=O)C(C#N)C[C@]35C)[C@@H]1CC[C@@H]2O` (stereo not given in full), the Potency entry in assay [11] and in assay [12] was “inactive” each time.
Take `CC(C)CCC(=O)OC1CCC2C3CCC4=CC(=O)CC[C@]4(C)C3CC[C@]12C` (stereo not given in full): in assay [11], the Potency is 10 µM (active). In addition, in assay [3], the Potency result is “inactive”.
Take `c1cnc2c(c1)ccc1cccnc12`: the compound was classed as inactive in assay [9], in assay [10] and in assay [13].
Consider `CCN(c1nc(N)c(C(=O)N=C(N)N)nc1Cl)C(C)C`, for which the compound was called inactive in assay [9] and in [10].
Turning to `CC(=O)[C@H]1CC[C@H]2C3CC[C@H]4C[C@H](O)CC[C@]4(C)C3CC[C@]12C` (stereo not given in full), the Potency entry in [1], in assay [2], in assay [12], in assay [3], in assay [4] and in assay [5] was “inactive” in each case. In addition, the Potency result in assay [6] and in [7] was “inactive” throughout.
`CC(C)=CC1C(C(=O)OCc2coc(Cc3ccccc3)c2)C1(C)C` (stereo not given): the result in assay [13] and in assay [15] was inactive. The Potency result in [14], in assay [16], in [1], in assay [2], in [12] and in assay [4] was “inactive” in each case. In addition, in assay [6], the Potency result was “inactive”. Also, the max response was -14.2% in assay [17], -0.283% (inactive) in [18] and -23.8% (inactive) in assay [19].
On to `N#Cc1c(Cl)c(Cl)c(Cl)c(C#N)c1Cl`, for which the Potency result in assay [16] is “inactive”. The results for the max response in assay [17] and in assay [18] were -33.7% and -3.28% (inactive), respectively. Also, the Potency in assay [19] is 70.8 µM (active).
Consider `CC(C)=O`, for which, in assay [13], the compound was classed as inactive.
Regarding `O=C1C=C2C(=CCOC2O)O1` (stereo not given), the compound was classed as inactive in assay [13] and in [15]. Also, the Potency in assay [20] is 20 µM (active). Also, the max response in assay [18] is 0.776% (inactive).
As to `O=C(NC(=O)c1c(F)cccc1F)Nc1ccc(Cl)cc1`, the outcome in assay [13] and in assay [15] was inactive. In addition, the Potency entry in [20], in [14] and in [16] was “inactive” each time. The figures for the max response in assay [17], in [18] and in [19] were -10.4%, -1.48% (inactive) and -7.3% (inactive), respectively.
For the compound `CC(C)N(C(=O)CCl)c1ccccc1`, the outcome in assay [15] was inactive. In addition, the Potency entry in assay [16] is “inactive”. The Potency in assay [19] is 39.8 µM (active).
For `CN1[C@H]2CC(OC(=O)[C@H](CO)c3ccccc3)C[C@H]1[C@H]1O[C@H]12` (stereo not given in full), in assay [13], the outcome was inactive.
With `CSc1nc(NC(C)C)nc(NC(C)C)n1`, the Potency entry in [20] and in [14] was “inactive” each time. Besides, the result in assay [15] was inactive. In addition, the max response in assay [18] was 8.44% (inactive); in assay [19], 9.37% (inactive).
For the compound `CCCCN(CC)c1c([N+](=O)[O-])cc(C(F)(F)F)cc1[N+](=O)[O-]`, the compound was classed as inactive in [13] and in [15]. Moreover, the Potency entry in assay [20], in assay [14] and in assay [16] was “inactive” in each case. The values for the max response in [17], in [18] and in assay [19] were -9.26%, -2.71% (inactive) and -14.4% (inactive), respectively.
As for `c1ccc2ncccc2c1`, the outcome in assay [13] was inactive.
On the same count and under the same terms, the same measure for `C=C(C)c1ccccc1`: “inactive”.
